The list is not random: actives were taken first. Their share in the collection is about 2.4%.
D2 PAM-1: D2 dopamine receptor (human) potentiation; potentiation, % at 10 µM; HEK293 T-REx D2, calcium flux, EC20 dopamine potentiation; 340,000 compounds, 0.34% hits; AID 485347;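 active = potentiation over 3 SD above the plate norm, cut at about 30% in these data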
Target sequence (P14416 whole entry, looked up): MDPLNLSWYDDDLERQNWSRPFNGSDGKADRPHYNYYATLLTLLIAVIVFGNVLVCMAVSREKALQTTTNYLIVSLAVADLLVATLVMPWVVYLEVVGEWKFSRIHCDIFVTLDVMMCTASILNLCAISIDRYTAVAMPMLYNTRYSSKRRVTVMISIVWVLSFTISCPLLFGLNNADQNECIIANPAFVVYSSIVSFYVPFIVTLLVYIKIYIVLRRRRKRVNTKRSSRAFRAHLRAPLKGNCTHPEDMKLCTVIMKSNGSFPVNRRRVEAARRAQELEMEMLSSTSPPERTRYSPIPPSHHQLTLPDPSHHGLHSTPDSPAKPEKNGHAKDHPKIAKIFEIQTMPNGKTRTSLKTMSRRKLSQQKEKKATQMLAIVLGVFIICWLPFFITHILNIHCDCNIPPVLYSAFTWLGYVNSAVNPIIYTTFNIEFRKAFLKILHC
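Primary screen. Calcium kinetics in induced HEK293 T-REx D2 cells: compound pre-addition 180 s, EC20 dopamine, 180 s more.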
D2 antagonist: antagonizes the human D2 dopamine receptor. P14416. HEK293 TREx D2 cells, calcium flux, dopamine EC80. inhibition, % at 10 µM. 340,000 compounds, 2% hits; in the data active = inhibition above about 30%; inactive = below that, where a call was filed
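Overnight-induced (tetracycline, 30 C) HEK293 T-REx cells carrying force-coupled D2 receive a no-wash calcium dye, then compound, then EC80 dopamine at 180 s; signals are read kinetically throughout.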
D2 ag-1: activates the human D2 dopamine receptor; P14416; HEK293 T-REx D2 cells, calcium flux agonist mode; activation, % at 2 µM; 340,000 compounds, 0.53% hits; AID 485358;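 active = activation over 3 SD above normal in the single-dose calcium agonist read, cut at about 30% in these data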
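HEK293 Trex D2 cells, tetracycline-induced, o/n 30 C 5% CO2; no-wash Ca dye, RT 30–90 min; 10-cycle baseline, 23 nl cpd added, kinetic Ca read 180 s; agonist hits = positive Ca response.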
D2 PAM-2: positive allosteric modulators of human D2 dopamine receptor | P14416 | DiscoveRx D2 beta-arrestin cells, luminescence, 90 min; 100% = 57 uM dopamine signal | potentiation, % (test concentration not listed) | 360,000 compounds, 0.23% hits | AID 624464; in the data active = potentiation above about 50%
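D2 cells co-treated with compound plus 50 nM dopamine (EC20) for 90 min at 37 deg C to detect potentiation. Beta-arrestin recruitment was read as enzyme-fragment luminescence after 1 h at ambient temperature. Full response was set by 57 uM dopamine.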
D2 ag-2: activates the human D2 dopamine receptor; P14416; DiscoveRx PathHunter D2 beta-arrestin, luminescence, 90 min; 100% = 57 uM dopamine signal; AID 624465; 360,000 compounds, 0.084% hits; activation, % (test concentration not listed); in the data active = activation above about 40%
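DiscoveRx PathHunter D2 beta-arrestin cells (2,100/well) attached overnight, then compound-stimulated 90 min at 37 C in HBSS/10 mM HEPES/0.1% Tween-20 buffer; beta-galactosidase complementation read by luminescence after 1 h at ambient temperature. Dopamine 57 uM final (EC100) as control.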
Each line names hits and unclear results; the compound was inactive in the other large screens.

COc1cc2c(=O)c(C(=O)c3ccc(C)c(C)c3)cn(Cc3ccccc3F)c2cc1OC	none (no result: D2 antagonist, D2 PAM-2, D2 ag-2)
Cc1ccc(C2=CC(=O)CC(C)(C)C2)cc1	none
Cc1cc(C)nc(N2CCC(C(=O)NCc3ccco3)CC2)n1	none (no result: D2 PAM-1, D2 antagonist, D2 ag-1)
CCCCn1c(N)c(N(CCC(C)C)C(=O)c2cccc(S(=O)(=O)N3CCN(C)CC3)c2)c(=O)[nH]c1=O	D2 antagonist 34
COc1ccc(CNc2ccc3cc(S(=O)(=O)N4CCCCC4)ccc3n2)cc1	none (no result: D2 antagonist, D2 ag-1, D2 PAM-2, D2 ag-2)
CCOC(=O)/C(=C\C=C1/Sc2ccccc2N1CC)C(C)=O	none (no result: D2 PAM-1, D2 antagonist, D2 ag-1)
COc1ccc(C2Nc3cccc4cccc(c34)N2)cc1Br	D2 PAM-2 54 (no result: D2 antagonist, D2 ag-1)
COc1ccc(Cl)cc1NC(=O)c1c(NCc2cccnc2)sc2c1CCC(C)C2 (stereo unspecified)	none (no result: D2 antagonist, D2 ag-1, D2 PAM-2, D2 ag-2)
CSc1nc2ccccc2c(=O)n1C1CCCCC1	none
CCOC(=O)c1ccc(NC(=O)CC2C(=O)N(c3cccc(OC)c3)C(=O)N2Cc2cccnc2)cc1 (stereo unspecified)	none (no result: D2 antagonist, D2 PAM-2, D2 ag-2)
O=S(=O)(c1cc(Br)c(Br)s1)N1CCN(c2ccccc2)CC1	none (no result: D2 antagonist, D2 PAM-2, D2 ag-2)
Cc1cc(C)c2[nH]c(=O)c(C(c3nnnn3CC3CCCO3)N3CCC(C)CC3)cc2c1 (stereo unspecified)	D2 antagonist 37.3
Cc1cc(=O)n2nc(N3CCC(C(=O)NCc4ccco4)CC3)sc2n1	none
S=C1NC2(CCCCC2)Cc2ccccc21	D2 antagonist 32.0
CCOc1ccc(C(=O)Oc2cc(C)[nH]c(=O)c2[N+](=O)[O-])cc1	none
COCCNc1oc(/C=C/c2ccc(F)cc2)nc1C#N	none (no result: D2 PAM-1, D2 antagonist, D2 PAM-2, D2 ag-2)
O=C(Cn1c2[n+](c3ccc(C(F)(F)F)cc31)CCCCC2)c1cccc([N+](=O)[O-])c1	D2 antagonist 35
COc1ccc([C@H]2CC(=O)C=C(c3cccc(CO)c3)C2)cc1OC	none
Fc1ccc2nc(-c3ccccc3)ccc2c1	none (no result: D2 PAM-1, D2 antagonist, D2 ag-1)
COc1ccc(OC)c(NC(=O)C2CC(=O)n3ncnc3N2)c1 (stereo unspecified)	D2 PAM-1 33
CCOC(=O)C1CCN(S(=O)(=O)CCNC(=O)c2ccc(F)cc2)CC1	D2 antagonist 30
O=C(NCc1ccc2c(c1)OCO2)C(=O)NCC1CCCO1 (stereo unspecified)	none
COc1ccc(NC(C)=O)cc1NC(=O)CN1CCN(S(=O)(=O)c2ccc(C(C)C)cc2)CC1	D2 antagonist 38.2
COc1ccc(CCNC(=O)c2cc(-c3ccc(C)c(C)c3)nc3ccccc23)cc1OC	none (no result: D2 antagonist, D2 PAM-2, D2 ag-2)
Cn1c(C(=O)NCc2cccc(F)c2)cc2cc(S(=O)(=O)N3CCCCC3)ccc21	none (no result: D2 antagonist, D2 PAM-2, D2 ag-2)
O=C(CCn1c(=O)c2cccn2c2ccccc21)Nc1ccc(F)cc1	D2 antagonist 61.4
COc1cccc(C(=O)N(Cc2nc(-c3ccc(Cl)cc3)no2)C(C)C)c1OC	none (no result: D2 antagonist, D2 ag-1, D2 PAM-2, D2 ag-2)
COc1cccc(/C=N/NC(=O)CCc2c(C)n[nH]c2C)c1	none
COc1cc(C(=O)OCc2ccccc2C#N)ccc1OCC(=O)N1CCOCC1	none
CCN(CC)CCCOC(=O)C(c1ccccc1)c1ccccc1	D2 antagonist 49.7
COc1ccc(Br)cc1/C(C)=N/NC1=NCCN1	D2 antagonist 32.6
CCOc1ccccc1C(=O)NC1(C(F)(F)F)C(=O)Nc2c1c(=O)[nH]c(=O)n2-c1ccccc1 (stereo unspecified)	none (no result: D2 antagonist, D2 PAM-2, D2 ag-2)
Cc1ccc(N(C(=O)c2snc(C(N)=O)c2N)C(C(=O)NC2CCCC2)c2ccncc2)cc1 (stereo unspecified)	D2 antagonist 105
CC(CCc1ccccc1)NCC(O)COc1ccccc1 (stereo unspecified)	D2 antagonist 55.4, D2 ag-1 34.8
Cc1ccc(CNC(=O)c2oc3ccc(S(=O)(=O)N4CCC(C)CC4)cc3c2C)cc1	none (no result: D2 antagonist, D2 PAM-2, D2 ag-2)
O=C(NC12CC3CC(CC(C3)C1)C2)N1CCN(c2ccccn2)CC1	D2 antagonist 31, D2 ag-1 36
O=C(Nc1ccnn1C1CCN(C/C=C/c2ccccc2)CC1)c1cccc(F)c1	none
CC(C)OCCCn1c(=S)[nH]c2cc3c(cc2c1=O)OCO3	D2 antagonist 50
Cc1c(Cc2ccccc2)sc(/N=C/c2c(O)ccc3ccccc23)c1C(N)=O	D2 PAM-2 57.3
CCOc1ccc(NC(=O)c2c(C)nn(-c3ccc(F)cc3)c2-n2cccc2)cc1	none (no result: D2 antagonist, D2 PAM-2, D2 ag-2)
CCOC(=O)N1CCC(Nc2c(NCCN3CCN(Cc4ccccc4)CC3)c(=O)c2=O)CC1	none
Cc1cc(C)c(C#N)c(N2CCN(Cc3ccc4c(c3)OCO4)CC2)n1	D2 antagonist 98
Cc1cccn2c(=O)c(/C=C(\C#N)c3nc4ccccc4n3C)c(Oc3ccc(Br)cc3)nc12	none (no result: D2 antagonist, D2 ag-1, D2 PAM-2, D2 ag-2)
COc1ccccc1N1CCN(C2CCCC(C)C2)CC1 (stereo unspecified)	D2 antagonist 33.9
CCC1(c2ccccc2)NC(=O)N(CC(=O)Nc2cc(S(=O)(=O)N3CCCCCC3)ccc2OC)C1=O (stereo unspecified)	D2 PAM-2 62.9 (no result: D2 PAM-1, D2 antagonist, D2 ag-1)
O=C(Nc1ccc(F)c(Cl)c1)c1ccc2c(c1)OCO2	none
Clc1ccc(CN2CCC(c3nc4ccc(Cl)cc4[nH]3)CC2)cc1	D2 antagonist 82.2
CCN(CC)CCn1c(NCc2ccc3c(c2)OCO3)nc2ccccc21	D2 antagonist 33
CC(C)c1cccc(OCCN2CCCC2)c1	D2 antagonist 71
COc1ccccc1NC(=O)C1=C(C)Nc2nc(SCc3ccccc3)nn2C1c1ccccn1 (stereo unspecified)	none (no result: D2 antagonist, D2 PAM-2, D2 ag-2)
COC(=O)c1c(NC(=O)c2ccco2)sc(C(=O)N(C)C)c1C	D2 PAM-1 77.3
Cc1ccc(N/C(N)=N/c2nc3c(c(=O)[nH]2)CCCC3)c(C)c1	none
CC(Oc1ccccc1)C(=O)NC1CCCCCCC1 (stereo unspecified)	none
Cc1cc(C)c(NC(=O)Cn2c(=O)n(CCCCC(=O)NCc3ccccc3Cl)c(=O)c3ccccc32)c(C)c1	none (no result: D2 antagonist, D2 PAM-2, D2 ag-2)
COc1ccc(NC(=O)CCCc2ccccc2)c(OC)c1	none
CC1O[C@@H](OC2C(COC3OC(CO)C(O)[C@H](O)C3O)OC(OC3CC[C@]4(C)C(CC[C@@]5(C)[C@@H]4CC=C4[C@@H]6CC(C)(C)CC[C@]6(CO)C(O)C[C@]45C)C3(C)C)C(O)C2O)C(O)C(O)C1O (stereo partly specified)	none (no result: D2 PAM-1, D2 antagonist, D2 ag-1)
Clc1ccc(-n2c(Cc3ccccc3)nnc2SCc2nc(-c3cccs3)no2)cc1	none (no result: D2 antagonist, D2 PAM-2, D2 ag-2)
COc1cccc(OC)c1C(=O)OCC(=O)N1CC(C)CC(C)C1 (stereo unspecified)	D2 antagonist 32
CN1CCN(C2=Nc3cc(F)ccc3Cc3ccccc32)CC1	D2 antagonist 32.9 (no result: D2 PAM-2, D2 ag-2)
O=C(/C=C/c1ccccc1)N(c1ccccn1)C1CCCCC1	D2 ag-1 34
CCN(CCO)C(=S)Nc1cc(S(=O)(=O)N(C)C)ccc1C	D2 antagonist 50.6

Source: PubChem
